# Sfp PPTase inh – qHTS Assay for Inhibitors of Bacillus subtilis Sfp phosphopantetheinyl transferase (PPTase). 4'-phosphopantetheinyl transferase ffp (Bacillus subtilis), Q9F4F7. Biochemical Sfp PPTase activity, qHTS. Potency, µM, for inactives: largest response in the series, negative = inhibition, hits mostly inhibitors. hit rate 3.5% among 310,000. AID 1490, 2009;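 also: the enzyme is Sfp with the accession as filed and its product quenches rhodamine fluorescence; 0% = enzyme reaction without inhibitor and -100% = no enzyme wells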
#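 With Hepes-Na pH 7.6 buffer containing 10 mM MgCl2, Sfp (15 nM) modified BHQ-2-YbbR (12.5 uM) using rhodamine-CoA (5 uM). Two reads 30 minutes apart at 525/598 nm yielded each well's rate.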
# BAZ2B block – qHTS Assay for Inhibitors of BAZ2B; hit rate 4.4% among 360,000; AlphaScreen BAZ2B-H3K14Ac peptide displacement; Potency, µM (series often up to 114 µM), inactives show at the highest dose activity change, negative = inhibition, actives largely listed as inhibitors; Bromodomain adjacent to zinc finger domain protein 2B (Homo sapiens), Q9UIF8; AID 504333, 2011; also: % is scaled to controls: 0 for no effect and ±100 for the full control effect; nearly all actives have a fitted effect of over 60% in size
#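 Compounds, titrated to a top concentration of 110 uM, were incubated 30 min at room temperature with preformed BAZ2B/acetyl-K14 H3 peptide complex (50 nM each). Proximity signal was measured by AlphaScreen after 20 min with beads.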
# JMJD2A Tudor inh – qHTS Assay for Inhibitors of JMJD2A-Tudor Domain; Lysine-specific demethylase 4A (Homo sapiens), O75164; AlphaScreen JMJD2A-Tudor / H3K4me3 peptide binding; Potency, µM (doses to about 114 µM), for inactives: at the top dose activity change, negative = inhibition, hits mostly inhibitors; hit rate 4.4% among 390,000; also: % is scaled to controls: 0 for no effect and ±100 for the full control effect; nearly all actives have a fitted effect of over 50% in size
# HP1b chromo inh – HTS for Inhibitors of HP1-beta Chromodomain Interactions with Methylated Histone Tails. AlphaScreen HP1-beta / biotin-H3K9me3 peptide binding. Chromobox protein homolog 1 (Homo sapiens), P83916. Potency, µM (highest dose often 114 µM), inactives show top-dose activity change, negative = inhibition, actives largely listed as inhibitors. hit rate 0.56% among 390,000; also: nearly all actives have a fitted effect of over 70% in size
# Target sequence (P83916 whole entry, looked up): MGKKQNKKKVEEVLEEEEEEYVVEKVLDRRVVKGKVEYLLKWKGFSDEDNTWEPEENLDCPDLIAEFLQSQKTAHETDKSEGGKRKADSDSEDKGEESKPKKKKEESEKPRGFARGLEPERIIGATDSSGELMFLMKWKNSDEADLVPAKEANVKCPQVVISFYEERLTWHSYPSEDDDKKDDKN
#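 AlphaScreen: HP1-beta (50 nM) preformed 30 min with biotin-H3(1-18)K9me3 peptide (50 nM) in PBS pH 7.4, 0.01% Tween-20. Compound added for 30 min at RT, then streptavidin donor/nickel chelate acceptor beads (10 ug/mL) for 30 min.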
# L3MBTL1 inh – qHTS Assay for the Inhibitors of L3MBTL1; Lethal(3)malignant brain tumor-like protein 1 (Homo sapiens), Q9Y468; AlphaScreen L3MBTL1–H3K9me1 peptide binding; Potency, µM (titrated, usually from 57.1 µM), for inactives: at the highest dose activity, negative = inhibition, usual class: inhibitors; hit rate 0.66% among 230,000; also: % is scaled to controls: 0 for no effect and ±100 for the full control effect; nearly all actives have a fitted effect of over 60% in size
#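 AlphaScreen assay: L3MBTL1 (50 nM final) was preincubated 30 min at room temperature with biotinylated H3(1-15)K9me1 peptide (75 nM final), then 30 min with library compounds; streptavidin donor and nickel chelate acceptor beads (10 ug/mL final) added, 30 min dark.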
# G9a block – qHTS Assay for Inhibitors of Histone Lysine Methyltransferase G9a. G9a H3K9 monomethylation, AlphaScreen, 2 h. Potency, µM (doses to about 102 µM), for inactives: at the highest dose activity, negative = inhibition, actives largely listed as inhibitors. hit rate 8.8% among 350,000. AID 504332, 2011; also: % is scaled to controls: 0 for no effect and ±100 for the full control effect; nearly all actives have a fitted effect of over 75% in size
# Target sequence (Q96KQ7 913-1193 limits assumed): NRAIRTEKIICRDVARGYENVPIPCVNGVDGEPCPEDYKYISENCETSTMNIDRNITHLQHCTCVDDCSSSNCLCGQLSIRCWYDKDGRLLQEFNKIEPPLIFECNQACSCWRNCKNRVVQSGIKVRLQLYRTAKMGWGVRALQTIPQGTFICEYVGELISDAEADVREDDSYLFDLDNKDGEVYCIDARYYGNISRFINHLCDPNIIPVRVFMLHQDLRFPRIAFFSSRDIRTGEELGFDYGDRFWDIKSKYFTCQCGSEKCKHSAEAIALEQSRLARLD
#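 Readings reflect AlphaScreen signal from monomethyl-H3K9 antibody detection. HMT at 20 nM; substrate b-H3K9 500 nM; cofactor SAM 20 uM; 2 h RT reaction; compounds tested as titrations in qHTS with 15 min preincubation.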
# * hit, by the source's call; ? = inconclusive; nt = no result shown; [ ] = remark or other dose. In the library only some 12% were active in any assay of this set; here they are far more common. Calls follow the shape of the dose curve; as a rule, active = well fitted curve in the direction sought with a large enough effect; inconclusive = small, poorly fitted or top-dose-only effect, or another doubt; inactive = no such curve, though single readings can be large; an effect the other way counts as inactive or inconclusive. Potency is read from the fitted curve at half-maximal effect.
SMILES,Sfp PPTase inh,BAZ2B block,JMJD2A Tudor inh,HP1b chromo inh,L3MBTL1 inh,G9a block
CCn1c(SCC(=O)N/N=C/C=C/c2ccco2)nc2ccccc21,45µM*,45µM*,?,-9%,35µM*,6.3µM*
Cc1cc(O)c2c(c1O)C(=O)c1c(O)cc(C)c(O)c1C2=O,-5%,nt,nt,nt,nt,-35%[2.33 µM]
CCc1ccc(NC(=O)C(=O)N/N=C(\C)CC(=O)Nc2ccc(OC)cc2)cc1,4%,-15%,-14%,34%,8%,?
COc1ccc(CCC(C(O)C(F)(F)F)S(=O)c2ccccc2)cc1 (stereo unspecified),-22%,8%,40µM*,5%,1%,?
CC(=O)c1cc2c(O)c(O)ccc2o1,56µM*,-30%,?,15%,?,4µM*
Cc1cc(C)cc(OCCCn2c(-c3ccc(Cl)cc3)nc3ccccc3c2=O)c1,nt,11%,2%,21%,nt,-32%[59 µM]
Clc1ccc(CN2CCN(c3ncnc4scc(-c5cccs5)c34)CC2)cc1,-13%,-35%,-7%[57.1 µM],-11%,nt,32µM*
COC(=O)c1nc2n(n1)C(c1cccc(Cl)c1)C(C(=O)Nc1ccccc1OC)=C(C)N2 (stereo unspecified),nt,?,0%,41%,nt,-39%[59 µM]
Nc1ccc(O)c2c1C(=O)c1ccccc1C2=O,?,4µM*,5.6µM*,?,?,7.1µM*
Nc1c(C(=O)NC2CCCCC2)c2nc3ccccc3nc2n1/N=C/c1ccco1,-4%,nt,nt,nt,5%,19%[59 µM]
COC(=O)c1cc(S(=O)(=O)NCCN2CCN(c3ccccc3F)CC2)c[nH]1,19%,-16%,?,8%,nt,5%[59 µM]
COc1ccc(NC(=O)/C(C#N)=C\c2ccc(-c3cc(C(=O)O)ccc3C)o2)cc1,10%,56µM*,?,-14%,?,25µM*
CCOC(=O)C1CCCN(C(=O)/C=C/c2ccccc2[N+](=O)[O-])C1 (stereo unspecified),2%,-19%,?,38%,1%,-3%[59 µM]
CC(=O)Nc1cc2c(cc1[N+](=O)[O-])OCCO2,-3%,3%,-7%[57.1 µM],27%,nt,8%
Clc1ccc(OCc2nn3c(-c4ccco4)nnc3s2)c(Cl)c1,18µM*,56µM*,?,13%,nt,-39%[2.33 µM]
CCc1ccc(N2C(=O)CC(NNc3nc4ccccc4s3)C2=O)cc1 (stereo unspecified),-12%,-11%,-20%,21%,1%,14µM*
Cc1ccccc1CN1CCC(n2nccc2NC(=O)CCCc2ccccc2)CC1,-1%,-6%,-11%,37%,nt,0%[0.0925 µM]
O=C(CSc1nc2ccccc2c(=O)n1-c1ccccc1F)NC1CCS(=O)(=O)C1 (stereo unspecified),nt,9%,-3%,42%,6%,-3%[2.33 µM]
CCCCNc1nc(C)nc2c1nc(-c1ccccc1)n2CC1CCN(C)CC1,12%,nt,nt,nt,nt,nt
CN1CCN(c2ccc(NC(=O)c3ccccc3Br)cc2)CC1,14%,-14%,-15%,23%,nt,?
COc1ccc(OC)c2c1C(=O)c1ccccc1C2=O,40µM*,-1%,-12%,12%,-9%,-3%[59 µM]
CCCCCCC(=O)Nc1nc(C)c(-c2csc(Nc3ccccc3OC)n2)s1,?,?,?,-23%,-4%,5%[59 µM]
Cc1cnc(CNc2ncncc2-c2cccnc2)cn1,-13%,nt,nt,nt,nt,10%[0.501 µM]
Cc1cc(C)cc(N(CCC#N)C(=O)COC(=O)C2CCN(S(=O)(=O)c3ccc(C)c(C)c3)CC2)c1,nt,7%,-15%,19%,-8%,-44%

# Screening data (PubChem)
